The whole screen tested about 16,000 compounds, of which about 2,600 (16%) were called active. Not shown: some 20% with an inconclusive outcome. The call rests on the fitted dose curve; in most records, active means well fitted curve in the direction sought with a large enough effect; inconclusive means small, poorly fitted or top-dose-only effect, or effect the other way; inactive means no such curve, though single readings can be large or run the other way. Not all results are given here.
What follows are molecules tested against Cytochrome P450 2D6 (Homo sapiens) (UniProt P10635) (assay: Cytochrome panel assay with activity outcomes). Details: recombinant CYP, pro-luciferin dealkylation, luminescence, p450-cyp2d6; series mostly up to 57.1 µM.
On the % scale 0 is the no-effect control and ±100 the full control effect.

Chain of Cytochrome P450 2D6 (Homo sapiens) (P10635 whole entry, looked up): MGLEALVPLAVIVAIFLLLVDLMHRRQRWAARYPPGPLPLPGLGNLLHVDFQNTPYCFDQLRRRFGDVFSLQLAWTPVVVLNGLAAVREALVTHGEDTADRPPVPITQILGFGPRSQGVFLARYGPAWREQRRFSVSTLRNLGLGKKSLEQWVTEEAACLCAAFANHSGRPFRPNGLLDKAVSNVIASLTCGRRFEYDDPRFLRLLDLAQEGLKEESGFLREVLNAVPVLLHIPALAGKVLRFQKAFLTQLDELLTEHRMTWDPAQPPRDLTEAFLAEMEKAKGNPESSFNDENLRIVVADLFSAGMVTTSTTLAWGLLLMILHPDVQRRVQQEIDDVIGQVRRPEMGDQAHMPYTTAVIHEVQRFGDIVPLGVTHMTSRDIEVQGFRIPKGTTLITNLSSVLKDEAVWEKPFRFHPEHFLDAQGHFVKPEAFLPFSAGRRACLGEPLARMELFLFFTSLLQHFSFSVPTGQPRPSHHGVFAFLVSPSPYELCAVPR

Compound | AC50 | activity, negative = inhibition
COc1ccc(N(CC(=O)NN=C2CCCC2)S(=O)(=O)c2ccccc2)cc1 | inactive | –
Cc1ccc(S(=O)(=O)N[C@H]2COC(=O)[C@@H](C)COC(=O)[C@H](C)NC(=O)C/C=C\[C@H]2C)cc1 | – | -1.17% [at 11.4 µM] (inactive)
COc1cc(OC)c2c(c1)C(=O)c1cc(OC)cc(OC)c1C2=O | inactive | –
Cc1ccc(OCCOCCn2ccnc2)c(Br)c1 | 1 µM (active) | –
Oc1ccccc1-c1nnc(-c2ccc(C(F)(F)F)cc2)o1 | inactive | –
CCSc1nc2c(c(=O)[nH]1)C(c1ccccn1)C1=C(CC(C)(C)CC1=O)N2 (configuration not stated) | inactive | –
O=C(CSCc1ccc(Cl)cc1)Nc1nccs1 | 5.62 µM (active) | –
CCc1cc(C(=O)OC)c(NC(=O)CCCC(=O)O)s1 | inactive | –
COC(=O)c1c(-c2cc(OC)c(OC)c(OC)c2)c2ccnc(OCc3ncccn3)c2c(=O)n1Cc1ccnc(C)c1 | inactive | –
Cc1noc(C)c1-c1nccc(N2CCN(C)CC2)n1 | inactive | –
Cc1c(Cl)c([N+](=O)[O-])nn1CC(=O)Nc1c(C)n(C)n(-c2ccccc2)c1=O | inactive | –
Cc1cccc(-c2nnc(SCc3ccccc3)o2)c1 | inactive | –
CO[C@H]1COC(=O)[C@H](C)COC(=O)[C@@H](Cc2ccccc2)NC(=O)C/C=C\[C@H]1C | – | 3.3% [at 11.4 µM] (inactive)
Cc1cccc(C)c1NC(=O)CS(=O)CC(=O)NCCCc1ccccc1 (configuration not stated) | inactive | –
CC12CCC(C(=O)Nc3ccccc3Br)(C/C1=N\O)C2(C)C (configuration not stated) | inactive | –
COc1ccc(-c2nc3cnc(Nc4cccc(OC)c4)nc3n(Cc3cccs3)c2=O)cc1 | inactive | –
C/C(=C\C(=O)c1ccc(Br)cc1)NCc1ccc2c(c1)OCO2 | 7.94 µM (active) | –
O=C1C=C(Nc2ccc(Cl)cc2)CC(c2ccc(Cl)cc2)C1 (configuration not stated) | 8.91 µM (active) | –
CCOc1c2ccc(C(=O)NCCCCc3ccccc3)cc2nn1C | 0.282 µM (active) | –
COc1cccc(/C(O)=C2/C(=O)C(=O)N(Cc3cccnc3)C2c2ccco2)c1 (configuration not stated) | inactive | –
O=C(O)COC(=O)Cc1ccccc1Nc1c(Cl)cccc1Cl | – | -2.87% [at 25.6 µM] (inactive)

Compound | AC50 | activity, negative = inhibition
C[C@@H]1Oc2ccc(C(=O)C[C@@H](C(=O)O)c3ccc4c(c3)OCO4)cc2O1 | – | -15.2% [at 11.4 µM] (inactive)
Cc1cc(C2C(C#N)=C(N)Oc3n[nH]c(C)c32)c(C)s1 (configuration not stated) | inactive | –
CCOc1ccccc1NC(=O)CCC(=O)O | inactive | –
COc1cc(C(=O)OCC(=O)Nc2cc(C)on2)cc(OC)c1OC | inactive | –
COc1ccc(-n2c(C)cc(C=O)c2C)cc1Cl | inactive | –
CCOC(=O)Nc1ccc(C(=O)NCC2CCCO2)cc1 (configuration not stated) | inactive | –
CN(C)Cc1ccccc1-c1nc(NCc2ccccc2)c2ccccc2n1 | 20 µM (active) | –
NC1=NC2(CCCCC2)N=C(Nc2ccc(F)cc2F)N1 | 12.6 µM (active) | –
Cc1nnc(NC(=O)c2cccc(NC(=O)C(C)C)c2)s1 | inactive | –
COC(=O)C/C=C\[C@@H](C)[C@@H](/C=N\O[C@@H](C)c1cn([C@H]2COC[C@H]2O)nn1)NS(=O)(=O)c1ccc(C)cc1 | – | 5.15% [at 11.4 µM] (inactive)
CSc1nc(NC2CCCC2)c([N+](=O)[O-])c(NC2CCCC2)n1 | inactive | –
CN1CCC2(CC1)CCN(S(=O)(=O)c1ccccc1)CC2 | inactive | –
O=C(CN(c1ccccc1)S(=O)(=O)c1ccccc1[N+](=O)[O-])NN=C1CCCCCCC1 | 4.47 µM (active) | –
CC(=O)Nc1ccc(NC(=O)CSc2nnc(-c3ccccc3)n2Cc2ccc3c(c2)OCO3)cc1 | 12.6 µM (active) | –
N[C@@H](Cc1c[nH]c2ccccc12)C(=O)O | inactive | –
CN1CCCN(C2C3CC4CC(C3)CC2C4)CC1 (configuration not stated) | inactive | –
CC(=O)Nc1ccc(C(=O)NNC(=O)CCc2ccccc2)cc1 | inactive | –
CC1Cc2ccccc2N1C(=O)Cn1cc([N+](=O)[O-])cn1 (configuration not stated) | inactive | –
CC1(C)CC2(CC(c3cccs3)c3cc(Cl)c(O)cc3O2)NC(=S)N1 (configuration not stated) | inactive | –
Cn1c(=O)c2[nH]c(CCCCC(=O)O)nc2n(C)c1=O | – | -13.7% [at 11.4 µM] (inactive)
CCn1c(C)cc(/C=C2\SC(=O)N(CC(=O)Nc3ccc(C)c(C)c3)C2=O)c1C | inactive | –

Compound | AC50 | activity, negative = inhibition
CC(=O)Oc1ccc(C(c2ccc(OC(C)=O)cc2)c2ccccn2)cc1 | inactive | –
CN1CCCC2(CCN(C(=O)c3cnccn3)CC2)C1 | inactive | –
COc1nc(OCCNC(C)=O)nc(N(C)C)n1 | inactive | –
O=C(O)CCCSc1ccccc1 | – | 0.436% [at 11.4 µM] (inactive)
COC(=O)C(C)Sc1nc2c(cnn2-c2ccc(C)cc2)c(=O)[nH]1 (configuration not stated) | inactive | –
Cc1cccc(N(CC(=O)NCCSCc2ccco2)S(=O)(=O)c2ccccc2)c1 | 10 µM (active) | –
COc1cccc(Cn2nnc3c(=O)[nH]c(C4CCCN(C(=O)c5ccccc5Cl)C4)nc32)c1 (configuration not stated) | 15.8 µM (active) | –
O=c1c(-c2ccccc2)c(O)c2cccc3c2n1CCC3 | inactive | –
O=C(O)[C@H](/C=C\c1ccccc1)c1ccccc1 | – | -18.1% [at 11.4 µM] (inactive)
O=c1cnc2cnc(Oc3cccc(Cl)c3)nc2n1C1CC1 | inactive | –
FC(F)(F)c1cnc(/C=C/Nc2ccccc2Cl)c(Cl)c1 | inactive | –
COC(=O)c1sccc1-c1ccc(C(=O)Nc2cccc(Cl)c2)o1 | 15.8 µM (active) | –
O=C(c1ccncc1)N1CCC[C@@]2(CCN(c3ccccn3)C2)C1 | inactive | –
O=S(=O)(c1ccc(F)cc1)N1CC2CCCN2c2ccc(C(F)(F)F)cc21 (configuration not stated) | inactive | –
O=C(O)Cc1ccc(O)c(O)c1 | inactive | –
CCOc1ccc(NC(=S)NC(=O)/C=C/c2ccc(C)cc2)c([N+](=O)[O-])c1 | inactive | –
CCCC12CN3CC(CCC)(CN(C1)C3C(O)C(O)C(O)CO)C2=O (configuration not stated) | inactive | –
COc1cccc(Cn2c(=O)c(-c3cc(F)cc(F)c3)nc3cnc(N(C)C)nc32)c1 | inactive | –
CCOC(=O)CSC1=NC(=O)/C(=C\c2ccc(Cl)cc2)S1 | inactive | –
CCOC(=O)C1CCN(C(=O)c2ccccc2NC(C)=O)CC1 | inactive | –
